# Laboratory results taken from PubChem BioAssay AID1476 (National Center for Advancing Translational Sciences (NCATS), 2009).
# The campaign covered roughly 200,000 compounds. About 4,500 (2.2%) were called active. Inconclusive results (about 12%) are left out. The call rests on the fitted dose curve; in most records, active means well fitted inhibition curve with a large enough effect; inconclusive means small, poorly fitted or top-dose-only effect, or effect the other way; inactive means flat fitted curve, though single readings scatter. The sample as a whole holds a higher share of actives than the screen did.
# Target: Cruzipain (Trypanosoma cruzi) (UniProt P25779)
# Test: qHTS Assay for Promiscuous and Specific Inhibitors of Cruzain (without detergent); further: nearly all actives have a fitted effect of over 40% in size;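 on max response, negative = inhibition: plate controls were enzyme without inhibitor for no effect and buffer without enzyme for full effect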
# Conditions: purified cruzain, Z-FR-AMC fluorescence, no detergent
# How it was run: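 Purified cruzain at 1.5 nM, pre-incubated 15 min with compound at room temperature in 100 mM sodium acetate pH 5.5, 5 mM DTT, 0.00005% Triton X-100. Reaction started with 2 uM Z-FR-AMC; AMC fluorescence increase over 60 s gives rate.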
# Potency means the concentration at half of the fitted maximal effect.
# Chain of Cruzipain (Trypanosoma cruzi) (P25779 123-467 limits assumed): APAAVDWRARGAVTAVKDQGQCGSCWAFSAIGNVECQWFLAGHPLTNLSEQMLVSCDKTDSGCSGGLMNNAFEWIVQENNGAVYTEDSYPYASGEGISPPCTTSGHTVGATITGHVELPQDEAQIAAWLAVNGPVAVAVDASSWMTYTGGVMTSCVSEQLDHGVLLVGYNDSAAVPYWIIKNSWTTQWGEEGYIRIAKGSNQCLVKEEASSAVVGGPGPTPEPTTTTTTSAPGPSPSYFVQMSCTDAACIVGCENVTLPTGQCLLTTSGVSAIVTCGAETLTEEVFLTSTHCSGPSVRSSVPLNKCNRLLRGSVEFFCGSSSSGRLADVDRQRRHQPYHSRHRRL
Compound,"max response, negative = inhibition",Potency
Cc1ccc(OCc2nnc(NC(=O)OCC(C)C)s2)cc1,,20 µM (active)
Cc1nc2ccccn2c(=O)c1NC(=O)c1c(F)cccc1F,-1.01% (inactive),
COc1cc(NC(=O)Cn2c(=O)n(Cc3ccco3)c(=O)c3oc4ccccc4c32)cc(OC)c1,-21.5% (inactive),
Cc1ccc(C2=NN(C(=O)CSc3nc(N)cc(N)n3)C(c3ccco3)C2)cc1 (stereo not drawn),4.32% (inactive),
Cc1cccc(N=C2NN=C(c3c[nH]c4ccccc34)CS2)c1,,7.94 µM (active)
Cc1ccc(C(=O)Nc2nnc(-c3ccncc3)s2)o1,-16.9% (inactive),
Cc1ccc(-n2c(SCC(=O)N/N=C/C=C/c3ccccc3[N+](=O)[O-])nc3ccccc3c2=O)cc1,,25.1 µM (active)
O=c1[nH]c2cc(Br)ccc2n2cccc12,11.1% (inactive),
CCCN1CCN(CCCNC(=O)c2cnn(-c3ccc(C)cc3)c2-n2cccc2)CC1,7.09% (inactive),
CCCCOc1ccc(CNC(=O)c2ccc3c(c2)N(C)C(=O)C2CCCCN32)cc1 (stereo not drawn),13.9% (inactive),
Cc1ccc(-c2noc(-c3nnn(-c4cccc(C(F)(F)F)c4)c3N)n2)cc1,1.55% (inactive),
Cc1cc(C)cc(NC(=O)Cn2nc(N3CCN(c4ccccc4)CC3)ccc2=O)c1,-3.11% (inactive),
CCn1c(SCC(=O)N/N=C/C=C/c2ccccc2[N+](=O)[O-])nnc1-c1ccccc1,-1.88% (inactive),
CCOC(=O)c1ccc2c(c1)N(Cc1cccc(OC)c1)C(=O)c1ccccc1S2(=O)=O,-13.7% (inactive),
Cc1cccc(C(=O)NCCCN2CCCC2=O)c1,-2.37% (inactive),
Cc1ccccc1C(=O)NNC(=O)CN1C(=O)c2ccccc2C1=O,-8.81% (inactive),
COc1ccc(C(F)(F)F)cc1NC(=O)c1sc2nc(-c3cccs3)ccc2c1N,-12.3% (inactive),
COc1ccccc1NC(=O)c1oc2ccccc2c1NC(=O)COc1ccccc1OC,-7.97% (inactive),
O=C(O)COc1c(Cl)cc(Cl)c2cccnc12,-2.23% (inactive),
CCc1cccc(C)c1NS(=O)(=O)c1ccc(-c2cc(C)no2)s1,-2.03% (inactive),

Compound,"max response, negative = inhibition",Potency
CCOc1cc(/C=C2/N=C(c3ccc(C(C)(C)C)cc3)OC2=O)cc(Cl)c1OS(C)(=O)=O,1.67% (inactive),
COc1ccc2c(c1)c(N1CCCC1=O)c(C(=O)Nc1ccccc1C(F)(F)F)n2C,-10% (inactive),
CC(C)(C)C1CCC(=NNC(=O)c2cc(-c3ccccc3)n[nH]2)CC1 (stereo not drawn),,12.6 µM (active)
CCOC(=O)Cn1c(=O)n(C2CCCCC2)c2nc(-c3cccc(OC)c3)nc(C(N)=O)c21,-11% (inactive),
COc1ccc(CCNC(=O)CCCCn2c(=O)c3ccccc3n(Cc3ccccc3C)c2=O)cc1OC,-7.48% (inactive),
Cc1nc2ccccc2cc1C(=O)N/N=C/c1ccc([N+](=O)[O-])cc1,-1.64% (inactive),
c1ccc2cc3c(NCCN4CCOCC4)ccnc3cc2c1,,25.1 µM (active)
COc1ccccc1C(=O)N1CC2(C)CC1CC(C)(C)C2 (stereo not drawn),16.4% (inactive),
O=C(Cn1nnc(-c2ccccc2)n1)NCc1ccccc1,3.66% (inactive),
Cc1ccc(N2C(=O)C3N=NN(CC(=O)N4N=C(c5cccc6ccccc56)CC4c4ccccc4)C3C2=O)cc1 (stereo not drawn),,7.94 µM (active)
CCc1ccccc1NC(=O)c1cc(-c2ccc3c(c2)OCO3)on1,-1.06% (inactive),
C=CCN(CC=C)S(=O)(=O)c1ccc(C(=O)Nc2nc3c(s2)CCc2ccccc2-3)cc1,,10 µM (active)
O=S(=O)(O)c1ccc(O)c2ncccc12.O=S(=O)(O)c1ccc(O)c2ncccc12.[Zn],,3.16 µM (active)
Cc1cccc(C(=O)NCC(=O)OCC(=O)N2CC3(C)CC2CC(C)(C)C3)c1 (stereo not drawn),,12.6 µM (active)
CCCN(CCC)C(=O)C1CCCN(c2ncnc3c2nc2n3CCCCC2)C1 (stereo not drawn),9.35% (inactive),
O=C(CN1CCN(Cc2ccc(Cl)cc2)C1=O)NCc1ccc(F)cc1,-6.99% (inactive),
O=C(CSc1nc2ccccc2[nH]1)N/N=C/C=C\c1ccccc1[N+](=O)[O-],10.4% (inactive),
O=C(Nc1ccc(O)c(-c2nc3ccccc3o2)c1)c1ccc(-c2cccc(Cl)c2)o1,1.11% (inactive),
Cc1ccc(CNC(=O)CSC2=Nc3ccccc3C3=NC(C)C(=O)N23)cc1 (stereo not drawn),-15.8% (inactive),
N#Cc1ccc(-c2ccc(F)cc2)nc1Sc1ccccc1,-27.2% (inactive),

Compound,"max response, negative = inhibition",Potency
Cc1cccc(COc2ccccc2/C=N/Nc2ccc([N+](=O)[O-])cc2)c1,,25.1 µM (active)
CCN(CC(=O)Nc1ccc2c(c1)OCCO2)Cc1cc(=O)oc2cc(C)c(C)cc12,-1.71% (inactive),
Cc1ccc2cccc(NC(=O)c3ccc(OC(C)C)cc3)c2n1,-1.78% (inactive),
c1ccc2[nH]c(NCCN3CCOCC3)nc2c1,-8.64% (inactive),
CN(c1ccccc1)c1ccc(/C=c2\s/c(=C(/C#N)C(=O)C(C)(C)C)n(Cc3ccco3)c2=O)cc1,,3.16 µM (active)
O=C(c1ccc2c(c1)N(Cc1ccc(Cl)cc1)C(=O)c1ccccc1S2(=O)=O)N1CCCCC1,0.0442% (inactive),
Cc1ccc(CNC(=O)CCc2c(C)nc3nc(CNC(=O)OC(C)(C)C)nn3c2C)cc1,11.1% (inactive),
Clc1ccccc1-c1cc(NCCN2CCOCC2)ncn1,-3.09% (inactive),
COc1cccc2cc(-c3nc(Cl)c4c5c(sc4n3)CC(C)CC5)c(=O)oc12 (stereo not drawn),-8.92% (inactive),
CCOc1ccccc1NC(=O)Cn1c(=O)n(Cc2ccco2)c(=O)c2sc3ccccc3c21,-0.26% (inactive),
CCn1c(C)c(C)c2cc(C(=O)NCCc3cc(OC)ccc3OC)ccc21,3.29% (inactive),
Cc1cc(C)c2nc(NC(=O)c3ccc4c(c3)OCO4)sc2c1,,10 µM (active)
N#Cc1ccc(-c2cccs2)nc1SCc1ccc(Br)cc1,-6.69% (inactive),
CN(C)c1ccnc(Oc2ccc(F)cc2)c1C#N,-8.17% (inactive),
Cc1cc([N+](=O)[O-])ccc1NCc1cccc([N+](=O)[O-])c1,2.12% (inactive),
O=C(NCC12CC3CC(CC(C3)C1)C2)c1cc2nc(-c3ccccc3)cc(C(F)(F)F)n2n1,-1.29% (inactive),
COc1ccc(CC(=O)Nc2ccc(-c3nc4ccccc4s3)c(C)c2)cc1,7.02% (inactive),
Cc1ccc(-c2nnc(Nc3cccc(Br)c3)c3ccccc23)cc1S(=O)(=O)NCC1CCCO1 (stereo not drawn),-20.7% (inactive),
